Results published in PubChem BioAssay.
Calls of active or inactive are those of the source.

Columns and labels:
[1] = system: Human papillomavirus type 1a protein E7 (residues 44-93); assay: small molecules binding HPV E7 44-93 – biochemical, small-molecule microarray, residues 44-93, 635 nm fluorescence, primary screen (AID 1108); settings: fluorescence 635 nm, higher = more signal;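 note: E7 fragment applied at 1 µg/mL in TBST for 1 h at 4 C; score combines spot fluorescence with its signal to noise ratio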
[2] = hepatitis C replication reporter changes, two-sided – Huh7 cells, luciferase reporter, HCV replication inhibitor project, primary screen (AID 1109); settings: Huh7 HCV replicon luciferase reporter, 48 h; higher = more signal;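 note: huh7 hepatoma cells harbouring a luciferase neomycin HCV replicon reporter; luciferase luminescence as measure of HCV replicon replication; test concentration not given here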
[3] = target: Left-right determination factor 2 (Homo sapiens) (UniProt O00292); assay: small molecules binding LEFTY2 protein – biochemical, small-molecule microarray, 635 nm fluorescence scan, primary screen (AID 1110); settings: higher = more signal
Sequence of Left-right determination factor 2 (Homo sapiens) (O00292 whole entry, looked up): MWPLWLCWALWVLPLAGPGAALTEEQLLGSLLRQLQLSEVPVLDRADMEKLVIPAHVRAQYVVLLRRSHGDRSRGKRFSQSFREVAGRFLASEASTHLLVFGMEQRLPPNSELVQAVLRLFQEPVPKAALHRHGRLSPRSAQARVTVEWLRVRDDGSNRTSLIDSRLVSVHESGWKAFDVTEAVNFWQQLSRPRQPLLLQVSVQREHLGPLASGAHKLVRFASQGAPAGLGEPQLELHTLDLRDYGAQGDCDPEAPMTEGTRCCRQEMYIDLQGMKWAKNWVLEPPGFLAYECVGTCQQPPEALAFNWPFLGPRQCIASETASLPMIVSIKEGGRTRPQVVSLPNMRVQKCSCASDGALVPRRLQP

[4] = target: Calmodulin-1 (Homo sapiens) (UniProt P0DP23); assay: small molecules binding calmodulin-1 with EGTA – biochemical, small-molecule microarray, Cy5-labelled CALM1, profiling panel (AID 1111); settings: Cy5-CALM1 binding fluorescence, higher = more signal;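 note: labelled calmodulin applied in Tris saline Tween buffer holding calcium plus EGTA and DTT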
[5] = target: Calmodulin-1 (Homo sapiens) (UniProt P0DP23); assay: small molecules binding Ca-loaded calmodulin-1 – biochemical, small-molecule microarray, Cy5-labelled CALM1, plus calcium, artefact control for SMM control-protein annotation, profiling panel (AID 1112); settings: Cy5-CALM1 binding fluorescence, higher = more signal;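 note: score merges spot fluorescence with signal to noise from triplicate slides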
[6] = probe aWnt5a binding to arrayed compounds – biochemical, biotinylated probe, 635/667 nm fluorescence, primary screen (AID 1113); settings: small-molecule microarray, higher = more signal;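 note: score merges 667 nm fluorescence intensity with signal-to-noise per printed feature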
[7] = probe aShh binding to arrayed compounds – biochemical, biotinylated probe, 635/667 nm fluorescence, primary screen (AID 1114); settings: small-molecule microarray, higher = more signal;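 note: probe is biotin-labelled aShh protein from a stem cell growth factor screen; measures binding of labelled protein to compounds printed on the slide; score merges feature fluorescence at 667 nm with signal-to-noise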
[8] = probe aNog binding to arrayed compounds – biochemical, biotinylated probe, 635/667 nm fluorescence, primary screen (AID 1115); settings: small-molecule microarray, higher = more signal;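 note: probe is biotinylated aNog protein used at 0.15 µg/mL for 1 h at 4 C; z-score combines 667 nm fluorescence of each spot with its signal to noise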
[9] = target: Torsin-1A-interacting protein 1 (Homo sapiens) (UniProt Q5JTV8); assay: compound microarray binding of lysate hLAP1 – cell lysate, small-molecule microarray, COS7 lysate, 635/667 nm fluorescence, primary screen (AID 1116); settings: 635 nm fluorescence, higher = more signal
Sequence of Torsin-1A-interacting protein 1 (Homo sapiens) (Q5JTV8 whole entry, looked up): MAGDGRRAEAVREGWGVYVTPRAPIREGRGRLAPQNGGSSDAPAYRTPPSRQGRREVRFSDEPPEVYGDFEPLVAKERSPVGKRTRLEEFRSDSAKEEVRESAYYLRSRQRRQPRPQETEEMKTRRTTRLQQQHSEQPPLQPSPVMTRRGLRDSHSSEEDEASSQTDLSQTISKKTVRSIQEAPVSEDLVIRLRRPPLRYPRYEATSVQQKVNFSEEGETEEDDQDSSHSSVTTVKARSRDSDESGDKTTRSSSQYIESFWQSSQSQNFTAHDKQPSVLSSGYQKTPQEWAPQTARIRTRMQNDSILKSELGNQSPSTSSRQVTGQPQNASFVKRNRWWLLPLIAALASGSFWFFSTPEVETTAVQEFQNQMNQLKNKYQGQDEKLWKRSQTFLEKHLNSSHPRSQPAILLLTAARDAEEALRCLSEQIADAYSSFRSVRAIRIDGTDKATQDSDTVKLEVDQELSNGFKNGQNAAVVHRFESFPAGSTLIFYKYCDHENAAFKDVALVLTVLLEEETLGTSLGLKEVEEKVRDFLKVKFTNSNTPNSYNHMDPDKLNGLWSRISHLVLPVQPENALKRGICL

[10] = target: Alpha-bungarotoxin (Bungarus multicinctus) (UniProt P60615); assay: compounds binding labelled alpha-BTX control protein – biochemical, small-molecule microarray, Alexa647 label, 635/667 nm fluorescence, artefact control for SMM control protein annotation, profiling panel (AID 1117); settings: alpha-BTX-A647 binding fluorescence, higher = more signal
Sequence of Alpha-bungarotoxin (Bungarus multicinctus) (P60615 whole entry, looked up): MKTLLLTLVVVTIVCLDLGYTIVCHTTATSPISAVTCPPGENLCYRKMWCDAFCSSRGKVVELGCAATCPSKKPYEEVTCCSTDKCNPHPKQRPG

Albumin (Bos taurus) = Albumin (Bos taurus) (UniProt P02769); assay: compounds binding labelled BSA control protein – biochemical, small-molecule microarray, Alexa647 label, 635/667 nm fluorescence, artefact control for SMM control protein annotation, profiling panel (AID 1118); settings: BSA-A647 binding, fluorescence 635 nm, higher = more signal;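 note: score merges 667 nm emission intensity and signal-to-noise per printed compound spot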
Sequence of Albumin (Bos taurus) (P02769 whole entry, looked up): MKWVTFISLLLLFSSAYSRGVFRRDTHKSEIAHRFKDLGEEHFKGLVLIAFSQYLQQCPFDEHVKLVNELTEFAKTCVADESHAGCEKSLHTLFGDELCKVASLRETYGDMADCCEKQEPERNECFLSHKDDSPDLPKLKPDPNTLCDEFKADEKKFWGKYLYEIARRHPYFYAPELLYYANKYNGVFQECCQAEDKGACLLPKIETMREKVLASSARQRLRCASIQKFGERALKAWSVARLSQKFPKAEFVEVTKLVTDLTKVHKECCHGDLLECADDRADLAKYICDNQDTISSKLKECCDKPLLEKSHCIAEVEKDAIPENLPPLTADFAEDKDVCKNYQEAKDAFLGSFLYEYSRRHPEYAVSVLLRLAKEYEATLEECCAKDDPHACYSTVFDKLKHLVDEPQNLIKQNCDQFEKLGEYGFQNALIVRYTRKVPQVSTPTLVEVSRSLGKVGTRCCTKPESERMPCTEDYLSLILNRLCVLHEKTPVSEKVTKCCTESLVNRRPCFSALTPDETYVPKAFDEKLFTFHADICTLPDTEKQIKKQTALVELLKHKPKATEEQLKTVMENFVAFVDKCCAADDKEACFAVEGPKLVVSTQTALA

[11] = probe aXIP binding to arrayed compounds – biochemical, NeuroSMM set, 635/667 nm fluorescence, primary screen (AID 1119); settings: small-molecule microarray, higher = more signal, called active from +8 up or from −8 down;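 note: probe is the protein aXip251-270 applied at 1 µg/mL to compound-printed slides; binding of probe to printed compounds measured as 667 nm fluorescence plus signal to noise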
[12] = probe aNOTCH3 binding on compound microarray – biochemical, small-molecule microarray, 635/667 nm fluorescence, primary screen (AID 1120); settings: higher = more signal;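 note: probe is a biotin-tagged antibody raised against NOTCH3 rather than NOTCH3 protein; score merges spot fluorescence near 667 nm with spot signal to noise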
[13] = probe aNOTCH2 binding on compound microarray – biochemical, small-molecule microarray, 635/667 nm fluorescence, primary screen (AID 1121); settings: higher = more signal;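 note: score merges feature fluorescence read at 667 nm with its signal to noise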
[14] = target: Carbonic anhydrase 2 (Homo sapiens) (UniProt P00918); assay: compounds binding carbonic anhydrase 2 – biochemical, small-molecule microarray, Alexa647-labelled CAII, profiling panel (AID 1122); settings: CAII-A647 binding fluorescence, higher = more signal
[15] = COS7 lysate on small-molecule microarray, probe aHis, 635 nm (AID 1123); settings: COS7 cell lysate, fluorescence, higher = more signal;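 note: z-score combines 667nm fluorescence intensity with signal-to-noise per printed compound spot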
[16] = probe aLAP1 signal on lysate-treated microarray – cell lysate, small-molecule microarray, COS7 lysate, primary screen (AID 1124); settings: probe aLAP1, fluorescence, higher = more signal;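 note: lysate comes from COS7 cells expressing LAP1 and is applied at 0.3 µg/mL; score merges spot fluorescence near 667 nm with signal-to-noise over triplicate slides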
Sam68 (KHDRBS1) = assay: compounds binding KHDRBS1 protein – biochemical, small-molecule microarray, 635 nm fluorescence, primary screen (AID 1125); settings: higher = more signal;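 note: score merges 667 nm channel intensity with signal to noise over triplicate slides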
[17] = system: Chordin-like protein 2 (CHRDL2); assay: compounds binding chordin-like 2 – biochemical, small-molecule microarray, 635 nm fluorescence, primary screen (AID 1126); settings: fluorescence 635 nm, higher = more signal;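 note: printed compound slides probed with Chrdl2 protein at 4 µg/mL for 1 h at 4 C; score merges 667 nm emission intensity with signal to noise over three replicate slides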
[18] = target: Concanavalin-A (Canavalia ensiformis) (UniProt P02866); assay: compounds binding concanavalin A lectin – biochemical, small-molecule microarray, Alexa647 label, 635 nm, artefact control for SMM control protein annotation, primary screen (AID 1127); settings: ConA-A647 binding fluorescence, higher = more signal;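 note: z combines 667 nm emission intensity with signal-to-noise across three replicate slides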
Sequence of Concanavalin-A (Canavalia ensiformis) (P02866 whole entry, looked up): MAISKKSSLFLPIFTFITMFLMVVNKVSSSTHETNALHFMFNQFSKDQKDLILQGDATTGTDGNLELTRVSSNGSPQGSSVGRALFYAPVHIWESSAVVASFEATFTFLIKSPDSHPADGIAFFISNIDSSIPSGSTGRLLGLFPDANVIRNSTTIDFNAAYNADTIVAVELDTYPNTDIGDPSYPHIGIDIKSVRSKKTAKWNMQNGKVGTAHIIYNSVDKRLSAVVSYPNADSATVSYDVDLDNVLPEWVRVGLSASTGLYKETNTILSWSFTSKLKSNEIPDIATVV

Row | Compound | composite z-score [1] | z-score [2] | composite z-score [3] | composite z-score [4] | composite z-score [5] | composite z-score [6] | composite z-score [7] | composite z-score [8] | composite z-score [9] | composite z-score [10] | composite z-score (Albumin (Bos taurus)) | composite Z-score [11] | composite z-score [12] | composite z-score [13] | composite z-score [14] | composite z-score [15] | composite z-score [16] | composite z-score (Sam68 (KHDRBS1)) | composite z-score [17] | composite z-score [18]
1 | C[C@]1(C(=O)O)c2ccccc2C(=O)N(Cc2cc(C(F)(F)F)cc(C(F)(F)F)c2)[C@H]1c1ccc(CO)cc1 | 0.966 | 1.07 | -0.255 | -0.076 | -1.16 | -0.145 | -0.214 | 0.081 | -0.0827 | 0.764 | 0.514 | 0.365 (inactive) | 0.0426 | -0.106 | 0.728 | 0.516 | -0.178 | 0.666 | -0.833 | 0.928
2 | C=CCNC(=O)[C@H]1[C@@H]2C(=O)O[C@@H](c3ccccc3)[C@@H](c3ccccc3)N2[C@@H](c2ccc(OCCO)cc2)[C@]12C(=O)N(C(=O)OCCOC)c1ccc(C#CCC(C(=O)OC)C(=O)OC)cc12 | 1.41 | -1.54 | 0.158 | 1.58 | 0.81 | 0.291 | 2.08 | 1.42 | 2.68 | 1.63 | 0.738 | 0.245 (inactive) | 0.327 | 0.0654 | 0.702 | 2.67 | 1.44 | 1.16 | 0.6 | 1.12
3 | COC(=O)C1=CC(c2ccc(CO)cc2)=CC(C2CC2)N(Cc2cc3c(cc2Br)OCO3)C=C1C(=O)OC (stereo not given) | 1.32 | -1.41 | 0.568 | 2.06 | 0.631 | 0.0251 | 0.254 | 0.564 | 2.15 | 2.47 | 0.861 | 2.69 (inactive) | 0.448 | 0.165 | 0.814 | 2.82 | 1.24 | 1.31 | 0.0562 | 1.19
4 | C=CC[C@H](O)c1ccc(O)c(F)c1 | -2.12 | -1.74 | -1.13 | -0.829 | -0.589 | -0.229 | -0.138 | -0.537 | -0.992 | -0.328 | -0.394 | 0.404 (inactive) | -0.849 | -0.157 | 0.828 | -0.268 | -0.0732 | -1.45 | -2.24 | -1.09
5 | COc1ccc([Si](C)(C)[C@H]2[C@H](CCO)O[C@@]3(C(=O)N(Cc4ccccc4)c4ccc(NC(=O)[C@H](C)O)cc43)[C@@H]2C)cc1 | 1.37 | -5.05 | 0.424 | 0.362 | 0.195 | 0.026 | -0.138 | 0.514 | 0.795 | 0.627 | 0.639 | 0.393 (inactive) | 0.372 | -0.0274 | 0.48 | 2.28 | -0.298 | 0.463 | 0.0883 | 0.473
6 | Cc1ccc(S[C@]2(C(=O)NCCN3CCOCC3)CC(=O)N(C(C)C)[C@@H]2c2ccc(CO)cc2I)cc1 | 0.89 | -2.32 | -0.532 | -1.17 | -0.693 | -0.154 | -0.138 | -0.119 | 0.974 | -1.08 | -0.233 | 0.289 (inactive) | -0.0111 | -0.0391 | 0.288 | 1.19 | 0.933 | 0.949 | -0.975 | -0.452
7 | COC(=O)[C@H](Cc1ccccc1)N1CC(C)(OC)O[C@@H](Cc2ccccc2)[C@H]1/C=C/C1CC1 (stereo not given in full) | 0.208 | -1.84 | -0.17 | -0.0441 | -0.233 | -0.0239 | -0.198 | 0.0299 | 0.726 | 0.2 | -0.266 | 0.571 (inactive) | -0.165 | -0.108 | 0.348 | 0.763 | 0.106 | 0.417 | -0.359 | 0.371
8 | CC[C@@H]1C=C(C(=O)O)[C@H](c2cccc(Cl)c2)N1S(=O)(=O)c1ccc(C)cc1 | 1.2 | -0.54 | -0.8 | 0.875 | 0.0755 | -0.0758 | 0.14 | 0.527 | 1.09 | 0.105 | 0.951 | -0.147 (inactive) | -0.0581 | 0.0274 | 0.824 | 2.46 | 0.501 | 1.09 | -0.682 | 0.471
9 | COc1c(C)cc(-c2cc3c(c(CCc4ccccc4)n2)[Si](C(C)C)(C(C)C)O[C@H]3c2ccccc2)cc1C | -0.52 | -3.84 | -0.124 | 0.261 | 0.502 | 0.0136 | 0.0008 | 0.0225 | -0.445 | -0.176 | -0.0598 | 0.123 (inactive) | -0.0728 | -0.14 | -0.121 | 0.463 | -0.153 | -0.423 | -0.2 | 0.398
10 | CN1C(=O)C2CC=C(C3=CCO[C@@H]3[C@H]3CCCN3S(=O)(=O)c3ccccc3[N+](=O)[O-])CC2C1=O (stereo not given in full) | -0.351 | -0.0844 | -0.377 | -0.194 | -0.0107 | -0.242 | -0.2 | -0.0116 | 0.0183 | 0.0302 | 0.811 | 0.0129 (inactive) | -0.0647 | -0.106 | -0.0199 | 0.205 | -0.065 | -0.7 | -0.537 | -0.65
11 | COC(=O)[C@@]1(Cc2ccc(F)cc2)[C@@H]2C(=CC(=O)[C@H]2CC(=O)C(=O)N2CCCC2)CN1C(=O)c1ccccc1 | 1.47 | -2.78 | 0.643 | 1.38 | -0.24 | 0.625 | 0.761 | 2.06 | 1.25 | 0.683 | 1.02 | -0.131 (inactive) | 1.24 | 0.845 | 0.65 | 3.14 | 0.805 | 1.22 | 0.484 | 0.455
12 | CO[C@H]1O[C@H](CO)[C@@H](OC(=O)CCc2ccccc2)[C@@H]2OC(=O)[C@@H](Cc3ccc4ccccc4c3)C/C=C/C[C@H](Cc3ccc4ccccc4c3)C(=O)O[C@@H]12 | 0.349 | 0.228 | -0.817 | -0.452 | -0.119 | -0.202 | -0.0709 | -0.266 | -0.0222 | 1.33 | 0.199 | 0.128 (inactive) | -0.21 | -0.172 | 0.191 | 1.18 | 0.273 | -0.183 | -1.34 | 0.208
13 | CCCCC=C[C@@H](NC(=O)C(C)(C)C)c1ccccc1 | 1.28 | -3.07 | 0.466 | 0.815 | 0.113 | 0.0357 | 0.54 | 0.863 | -0.334 | 0.82 | 0.743 | -0.424 (inactive) | 0.259 | -0.0769 | 0.509 | -0.0783 | 0.983 | 1.09 | -0.264 | 1.04
14 | CC(=O)NCCCC[C@@H]1NC(=O)[C@H]2C[C@@H](C(=O)NCCCCCN)[C@@H](c3ccc(O)cc3)N2C1=O | 1.36 | 0.199 | 0.777 | 0.536 | 0.973 | -0.1 | -0.0211 | -0.221 | 0.852 | 0.988 | 0.675 | 0.0898 (inactive) | -0.0677 | -0.0706 | 0.413 | 1.1 | -0.15 | 1.21 | 0.851 | 0.966
15 | O=C1O[C@H](c2ccccc2)[C@H](c2ccccc2)N2[C@H]1[C@@H](C(=O)N1CCN(c3ncccn3)CC1)[C@]1(C(=O)Nc3ccc(C#CC4(O)CCCCCC4)cc31)[C@H]2c1ccc(O)cc1 | 1.07 | -0.317 | 0.15 | 1.14 | 0.792 | -0.0037 | 0.106 | -0.0496 | 0.679 | 2.18 | 0.605 | -0.019 (inactive) | 0.0556 | -0.162 | 0.673 | 1.28 | 0.329 | 1.31 | -0.0362 | 0.946
16 | COc1ccc(C(=O)Nc2ccc(CN3C(=O)[C@]4(O[C@H](CC(=O)N(CCO)Cc5ccccc5)[C@@H]([Si](C)(C)c5ccc(OC)cc5)[C@@H]4C)c4ccccc43)cc2)cc1 | 1.37 | -3.71 | 0.803 | -0.0162 | -0.46 | 0.0354 | 0.108 | 0.0326 | 0.811 | 0.543 | -0.622 | -0.21 (inactive) | -0.0288 | -0.193 | 0.541 | 1.58 | 1.62 | 1.35 | 1.18 | 0.905
17 | COCCOC(=O)N1C(=O)[C@@]2(c3cc(C#CCCO)ccc31)[C@H](c1ccc(O)cc1)N1[C@H](c3ccccc3)[C@H](c3ccccc3)OC(=O)[C@H]1[C@@H]2C(=O)NC[C@H](O)c1ccccc1 | 0.495 | -1.02 | 0.285 | 0.212 | 0.0658 | -0.027 | 0.204 | 1.05 | 0.981 | 0.367 | 0.417 | 0.406 (inactive) | -0.0105 | -0.0858 | 0.529 | 1.89 | 1.08 | 1.29 | 0.181 | 0.613
